Data: PubChem BioAssay (NCATS)
Inconclusive results are not listed. Calls of active or inactive are those of the source. Calls follow the shape of the dose curve; as a rule, active = well fitted inhibition curve with a large enough effect; inconclusive = small, poorly fitted or top-dose-only effect; inactive = no such curve, though single readings can be large or run the other way.

Biological target: Chromobox protein homolog 1 (Homo sapiens) (UniProt P83916)
Assay: qHTS Validation Assay for Inhibitors of HP1-beta Chromodomain Interactions with Methylated Histone Tails (AID 488953); also: nearly all actives have a fitted effect of over 50% in size
Conditions: HP1-beta chromodomain / methylated histone peptide binding assay; series mostly up to 114 µM; activity change, negative = inhibition: at the top concentration
Text: As our understanding of epigenetics expands, it is becoming clear that players in this field are potential targets for drug development. This area of epigenetic therapy has established applications for the treatment of cancer and neurological diseases. We have been involved in this field for a number of years and have performed high-throughput screens to identify the first small molecule inhibitors of protein methyltransferases. These methyltransferases target multiple substrates, and thus regulate many arms of an epigenetic pathway. The methylation of different substrates often generates docking sites for effector proteins that harbor binding domains (chromo, tudor, PHD, MBT and ANK repeats).
It has been proposed that the binding sites generated for different proteins by these post-translational modifcations mediate downstream effects on chromatin. Consistent with this theory, di- and tri-methylation of histone H3K9 facilitates the binding of heterochromatin protein HP1. The HP1 protein harbors a chromodomain that is responsible for the methyl-dependent interaction between HP1 and lysine 9 of histone H3. HP1 was first described in flies as a heterochromatin associated protein that can regulate gene silencing. It harbors a chromodomain that binds H3K9me3. In addition, it harbors a chromoshadow domain that interacts with a large number of proteins that are involved in heterochromatin formation and gene repression. There are three highly related HP1 isoforms. All three variants are associated with pericentric heterochromatin and it is not clear whether they have specific or redundant functions. MPP8 is also involved in the repression of gene in euchromatic regions (unpublished data) and like HP1 its chromodomain binds H3K9me3. MPP8 harbors an ankyrin repeat region that is likely involved in binding and recruiting interacting proteins with transcriptional repressive function, much like the chromoshadow domain of HP1 does.
We hypothesize that by inhibiting specific protein-protein interactions we will be able to develop compounds that block a single arm of an epigenetic pathway. The specificity attained by blocking a single protein-protein interaction will be far greater than that attained by blocking the enzyme that regulates one of many interactions.
Low-affinity protein-protein interactions (Kd in the single- to double-digit micromolar range) such as those discussed here have been very difficult to assay by traditional techniques such as fluorescence polarization or fluorescence resonance energy transfer. We have developed a sensitive chemiluminescence-based assay (Quinn, et al. 2009), which serves as the starting point for this project.
The following is a validation assay to identify lead compounds that can block methyl-dependent protein-protein interactions (specifically HP1-beta), which can be used as probes to analyze these methyl-driven interactions and perhaps even developed into targeted epigenetic therapies.
Assay Provider: Mark T. Bedford, MD Anderson
Screening Center PI: Austin, C.P.
Screening Center: NIH Chemical Genomics Center [NCGC]
To each well, 2 uL of HP1-beta protein (final 50 nM) and 1 uL biotinylated histone peptide trimethylated at Lys9 [b-H3(1-18)K9me3] (final 50 nM) was added in 1x PBS buffer, pH 7.4, containing 0.01% Tween-20 using a nanoliter dispenser. Formation of a protein-peptide complex proceeded at room temperature for 30 min. A Kalypsys pin-tool was employed to transfer 23 nL of library compound solution in DMSO to each well. Aurintricarboxylic acid (ATA) was used as an intraplate control with a 12-point titration in duplicate. Following a 30 min incubation of the protein-peptide complex with compounds at room temperature, a mixture of 40 ug/mL each streptavidin-coated donor and nickel chelate acceptor AlphaScreen beads (final 10 ug/mL) was added in a 1 uL dispense for a final volume of 4 uL. Plates were incubated protected from the light for 30 min at room temperature. […]
% is scaled to controls: 0 for no effect and ±100 for the full control effect; potency is read from the fitted curve at half-maximal effect.

Chromobox protein homolog 1 (Homo sapiens), sequence (P83916 whole entry, looked up): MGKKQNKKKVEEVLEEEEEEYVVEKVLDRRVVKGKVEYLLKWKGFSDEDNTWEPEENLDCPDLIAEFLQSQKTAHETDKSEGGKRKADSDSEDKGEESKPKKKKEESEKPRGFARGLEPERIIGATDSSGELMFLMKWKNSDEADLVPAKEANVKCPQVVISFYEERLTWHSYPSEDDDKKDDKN

| Compound | activity change, negative = inhibition | Potency |
| --- | --- | --- |
| NC1CCN(c2cccc(Cl)n2)CC1 | -9% (inactive) |  |
| C=Cc1c(C)c2cc3[nH]c(cc4nc(cc5nc(cc1[nH]2)C(C)=C5CCC(=O)O)C(CCC(=O)O)=C4C)c(C)c3C=C | 9.04% [at 57.1 µM] (inactive) |  |
| CC(C)(C(=O)O)c1ccc(C(O)CCCN2CCC(C(O)(c3ccccc3)c3ccccc3)CC2)cc1 (stereo unspecified) | -6.66% (inactive) |  |
| C[C@]12C[C@H](O)[C@H]3[C@@H](CCC4=CC(=O)CC[C@@]43C)[C@@H]1CC[C@@H]2C(=O)CO | -1.12% (inactive) |  |
| COc1ccc(Cl)cc1C(=O)NCCc1ccc(S(=O)(=O)NC(=O)NC2CCCCC2)cc1 | -6.12% (inactive) |  |
| CC(CN1c2ccccc2Sc2ccccc21)N(C)C (stereo unspecified) |  | 39.8 µM (active) |
| CCCn1cnc2c1c(=O)n(CCCCC(C)=O)c(=O)n2C | -5.96% (inactive) |  |
| CSc1ccc2c(c1)N(CCC1CCCCN1C)c1ccccc1S2 (stereo unspecified) |  | 28.2 µM (active) |
| CNCC(O)c1ccc(O)c(O)c1 (stereo unspecified) | -5.06% (inactive) |  |
| CCN(CC)C(C)CN1c2ccccc2Sc2ccccc21 (stereo unspecified) |  | 0.0299 µM (active) |
| CC(C)C(=O)c1c(C(C)C)nn2ccccc12 | -1.39% (inactive) |  |
| NC(=O)c1ncn([C@@H]2O[C@H](CO)[C@@H](O)[C@H]2O)n1 | -7.77% (inactive) |  |
| Nc1ncnc2c1ncn2[C@@H]1O[C@H](CO)[C@@H](O)[C@H]1O | -3.54% (inactive) |  |
| CC[C@H]1CN2CCc3cc(OC)c(OC)cc3[C@@H]2C[C@@H]1C[C@H]1NCCc2cc(OC)c(OC)cc21 | -0.35% (inactive) |  |
| CN1CCN(C2Cc3ccccc3Sc3ccc(Cl)cc32)CC1 (stereo unspecified) |  | 14.1 µM (active) |
| N=c1c[n+](N2CCOCC2)[n-]o1 | -7.45% (inactive) |  |
| CCN(CC)CCOC(=O)C1(C2CCCCC2)CCCCC1 | -14.6% (inactive) |  |
| CC(=O)OCC(=O)[C@@]1(O)CC[C@H]2[C@@H]3CCC4=CC(=O)CC[C@]4(C)[C@H]3C(=O)C[C@@]21C | -1.4% (inactive) |  |

| Compound | activity change, negative = inhibition | Potency |
| --- | --- | --- |
| C#CCN(C)Cc1ccccc1 | -4.39% (inactive) |  |
| CCCCCCCCCCCCCCCC(=O)NCCO | 4.32% (inactive) |  |
| C[C@]12CC[C@@H]3c4ccc(O)cc4CC[C@H]3[C@@H]1CCC2=O | -1.04% (inactive) |  |
| CC(C)NC[C@H](O)c1ccc(O)c(O)c1 |  | inactive |
| CCN(CC)CCNC(=O)c1cc(Cl)c(N)cc1OC | -5.98% (inactive) |  |
| CC(C)(C)c1onc(OCP(=O)(O)O)c1CC(N)C(=O)O (stereo unspecified) |  | inactive |
| CC(C)(C)[C@]1(O)CCN2C[C@H]3c4ccccc4CCc4cccc(c43)[C@@H]2C1 | -9.51% (inactive) |  |
| CN(C)CCOC(C)(c1ccccc1)c1ccccn1 (stereo unspecified) | -3.44% (inactive) |  |
| CC1=C(CC(=O)O)c2cc(F)ccc2/C1=C\c1ccc(S(C)(=O)=O)cc1 |  | 0.006 µM (active) |
| Nc1cc(=O)[nH]c(N)n1 | -3.88% (inactive) |  |
| CNCCCC1c2ccccc2C=Cc2ccccc21 | -10.9% (inactive) |  |
| CNC(=O)Oc1ccc2c(c1)[C@]1(C)CCN(C)[C@@H]1N2C | -5.84% (inactive) |  |
| C[C@](N)(Cc1ccc(O)cc1)C(=O)O | -3.23% (inactive) |  |
| CSc1ccc2c(c1)C(N1CCN(C)CC1)Cc1ccccc1S2 (stereo unspecified) |  | 39.8 µM (active) |
| OCCN1CCN(CCCN2c3ccccc3Sc3ccc(Cl)cc32)CC1 |  | 31.6 µM (active) |
| CC(CN(C)C)CN1c2ccccc2CCc2ccccc21 (stereo unspecified) |  | 28.2 µM (active) |
| CN(C)CC[C@@H](c1ccc(Cl)cc1)c1ccccn1 | -5.78% (inactive) |  |
| CC(C(O)c1ccc(O)cc1)N1CCC(Cc2ccccc2)CC1 (stereo unspecified) | -13% (inactive) |  |
